In PubChem BioAssay (NCI):
Compounds without any hit were thinned out: in the full panel of roughly 83,000, 20% have a hit.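 Cell lines were cultured in 96-well plates, exposed to a single compound concentration, and assessed for percent growth 48 hours later.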 A number with no mark means an inactive call. Calls of active or inactive are those of the source.

test system: KM12 colon; assay: NCI-60 one-dose screen, 48 h (100 = growth as untreated, 0 = no growth, -100 = all killed); settings: 10 µM unless noted
Experimental: Growth inhibition of the KM12 human tumor cell line is measured as a screen for anti-cancer activity. Cells are grown in 96 well plates and exposed to the test compound for 48 hours. Compounds are tested at a single concentration, which is 10^-5 M for most compounds. The reported endpoint is percent growth (GI% or GIPRCNT), where numbers from 0 - 100% represent growth inhibition, and numbers from -100% - 0 represent cell death. For example, a value of 40 represents 60% growth inhibition. A value of 0 means no net growth occurred over the course of the experiment. A value of -40 indicates 40% of cells at the beginning of the experiment died by the end of the experiment. A value of -100 means all cells are dead at the end of the experiment.
NCI-60 Human Tumor Cell Lines Screen was performed using the standard one-dose NCI protocol, which is described in more detail at https://dtp.cancer.gov/discovery_development/nci-60/default.htm.
Compounds with GIPRCNT values below 10 were considered active. Activity score was based on GIPRCNT using the following formula: […]
Score is 0 for GIPRCNT values of 100 or above, 50 for GIPRCNT values of 0, and 100 for GIPRCNT values of -100.

Row | Structure (SMILES) | growth
1 | COc1ccc(-c2ccc(-c3ccc(C(=N)N)cc3)s2)cc1Cl | -73.2% (active)
2 | Cc1cc(C)c2c(c1)N(C)c1ncnc(-n3cnc4cc(C)ccc43)c1CC2C (stereo not given) | 22.7%
3 | NC(=O)c1cccc(-n2ccc3cc(NC(=O)c4ccc(N5CCOCC5)c(C(F)(F)F)c4)ccc32)n1 | 33.3%
4 | N#Cc1ccc(O)c(C2=NCC(c3ccccc3)O2)c1 (stereo not given) | 37.2%
5 | O=C(/C=C/c1ccco1)Nc1ncc(Cc2cccc(C(F)(F)F)c2)s1 | 4.7% (active)
6 | NC(=O)CSc1oc(-c2ccccc2)nc1S(=O)(=O)c1ccc(Br)cc1 | 89%
7 | CCOC(=O)c1ccc(NC(=O)c2nc(-c3cc(OC)c(OC)c(OC)c3)n(-c3ccc(Cl)cc3)n2)cc1 | 94%
8 | CCCCNC(=O)CC1=C(C)/C(=C/c2[nH]c(-c3ccc[nH]3)cc2OC)N=C1C | 13.4%
9 | O=c1c2ccccc2n2cnc3ccc(Cl)c1c32 | 84.3%
10 | Nc1nc(N)c(-c2ccc(Cl)c(Cl)c2)c(CBr)n1 | 88.7%
11 | N#Cc1c(-c2ccccc2)[nH]c2ncc(-c3ccccc3)n2c1=O | 89.8%
12 | CCSc1oc(-c2ccccc2)nc1[P+](c1ccccc1)(c1ccccc1)c1ccccc1 | -16.2% (active)
13 | O=C(CN1C(=O)S/C(=C\C(Cl)=C\c2ccccc2)C1=O)NCCc1ccc(O)cc1 | 5.78% (active)
14 | Nc1nc2ccccc2c2c(=O)c3cccc(Cl)c3sc12 | 89.8%
15 | O=C(c1nn(-c2ccccc2)c2c1CC(NCc1ccc(F)cc1)CC2)N1CCCCC1 (stereo not given) | 102%
16 | COCCOc1cc2ncnc(N3CCN(c4ncc(S(=O)(=O)N5CCCCC5)cn4)CC3)c2cc1OCCOC | 97.6%
17 | O=C(O)CCN1C(=O)/C(=C/C(Cl)=C/c2ccccc2)SC1=S | 15.3%
18 | C#CCOc1cccc(Nc2ncnc3cc(NC(=O)C=C)ccc23)c1 | 24.6%
19 | COc1cc2c(c(OC)c1OC)CCC(c1cccc(C(=O)Nc3cccc(Cl)c3)c1)O2 (stereo not given) | 96.3%
20 | Cc1ccc(C2=Nc3c(N)ncnc3NC(c3cccc(Nc4ccnc5cc(C(F)(F)F)ccc45)c3)C2)cc1 (stereo not given) | 15.9%

Row | Structure (SMILES) | growth
21 | Cc1cc(S(=O)(=O)/N=C(\N)n2nc(C)c(C)c2C)c(SCc2ccccc2)cc1Cl | 81.7%
22 | C=CC(=O)N1CCN(c2cccc(Oc3nccc(Nc4nnc(-c5ccc(Br)cc5)s4)n3)c2)CC1 | 43.8%
23 | CCOC(=O)Cc1cnc(N/N=C(\C)c2cc3ccccc3o2)s1 | 96.3%
24 | CC1(C)CC(=O)C2=C(C1)N(c1ccc(OC(F)(F)F)cc1)C(N)=C(C#N)C2c1ccc(Br)cc1F (stereo not given) | 89.5%
25 | CCOC(=O)c1csc(NC(=O)COc2ccc(/C=C3\Oc4ccccc4C3=O)cc2)n1 | 88.7%
26 | Nc1n[nH]c2cccc(C#Cc3cccc(C(=O)Nc4cc(C(F)(F)F)cc(C(F)(F)F)c4)c3)c12 | 43.9%
27 | CCOC(=O)C(=O)C(C(=O)OCC)c1ccccc1 (stereo not given) | 107%
28 | CCOC(=O)c1cc(C)n(-c2ccc(C(=O)O)cc2)c1C | 95.3%
29 | COC12C=C/C(=C(/C(=O)OCc3ccncn3)C(=O)CCCCCCCCC3(OC)C=C/C(=C(/C(=O)OCc4ccncn4)C(=O)CCCCCCCC1)O3)O2 | -75.9% (active)
30 | Cc1ccc(C)n1-c1ccccc1-n1c(C)ccc1C | 117%
31 | O=C(Nn1c2c(sc1=NC1CC1)C(=O)c1ccccc1C2=O)c1cc2ccc1CCc1ccc(cc1)CC2 | 35.2%
32 | Cn1cc(-c2ccc3nc(-c4ccc(CC(=O)ONc5cc(C(C)(C)C)on5)cc4)cnc3c2)cn1 | 11%
33 | COc1ccc(C(=O)Nc2cccc(-c3cc(=O)c4c(OC)c(OC)c(OC)cc4o3)c2)cc1 | 46.3%
34 | Fc1cnccc1C1CC(c2ccc(N3CCNCC3)cc2)=NN1 (stereo not given) | 96.2%
35 | CCNCCNc1cc(-c2ccc(C(F)(F)F)cc2)c(C#N)c2nc3ccccc3n12 | -85.1% (active)
36 | O=C(Nc1cccc(-c2ccc(Cl)c(C(F)(F)F)c2)c1)C1CCN(Cc2cccc3cccnc23)CC1 | -27.4% (active)
37 | COC(=O)/C=C1/SC(=Nc2cccc(OC)c2)N(CCc2c[nH]c3ccc(O)cc23)C1=O | 53.5%
38 | CSc1nc2ccccc2cc1/C=C1/C=C(c2ccccc2)NC1=O | 59.6%
39 | COc1ccc(-c2nc3c(ncc4ccc(=O)[nH]c43)s2)cc1 | 64.8%
40 | O=CN1N=C(c2cccc(Nc3ccnc4cc(Cl)ccc34)c2)CC1c1ccccc1 (stereo not given) | 19.7%
